In paper PMC10668032, “Altered binding affinity of SIX1-Q177R correlates with enhanced WNT5A and WNT pathway effector expression in Wilms tumor”:
Over roughly 33,000 sequences, “e-score” has its median near -0.05; the highest 2% begin near 0.38. This is one part of a sample in which the highest values are shown more often than they occur.

target: T1, SIX1-Q177R homeodomain (human, UniProt Q15475 108-198, Q177R); experiment: universal protein binding microarray; Universal all-10-mer PBM (8x60K, AMADID 030236), 300 nM GST-tagged protein, Alexa Fluor 488 anti-GST; buffer, salt, pH and temperature not stated (as in Berger); high values mean tight binding; settings: protein: ivt; tags: N-terminal GST; dsDNA, one strand shown
T1 sequence: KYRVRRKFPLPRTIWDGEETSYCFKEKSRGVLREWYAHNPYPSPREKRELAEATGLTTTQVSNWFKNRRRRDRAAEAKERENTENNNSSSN
Method in brief: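 GST-tagged homeodomains were made by in vitro transcription/translation and quantified by anti-GST western blot against a recombinant GST standard curve. They were applied in duplicate at 300 nM final concentration to universal 'all 10-mer' protein binding microarrays (8×60K format). Binding was quantified as 8-mer E-scores with the Universal PBM Analysis Suite.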

Sequence | binding signal [E-score]
ACACTGTC | 0.336 ± 0.0232
CACCTAGA | 0.276 ± 0.00873
GTGTAGCA | 0.425 ± 0.0131
CTAGGACA | 0.162 ± 0.0316
GAGGTATA | 0.18 ± 0.0163
GGATCCCC | 0.298 ± 0.0202
ACACCCCC | 0.4871 ± 0.00117
AACACGAT | 0.358 ± 0.00931
GGAGTAGA | 0.2198 ± 0.000615
TCGTGTAA | 0.434 ± 0.0291
AACTAACA | 0.2417 ± 0.000339
ACCACAGT | 0.22 ± 0.00384
GGGCGGTA | 0.18 ± 0.0297
CAGGGTAC | 0.162 ± 0.0178
CCCGGGTC | 0.335 ± 0.0417
ACTCTACC | 0.151 ± 0.0299
CCCTACTC | 0.19 ± 0.0302
AGGATACT | 0.167 ± 0.0416
ACGCCCGA | 0.17 ± 0.0302
GTGTCCGA | 0.413 ± 0.0127
ATTGAGTG | 0.18 ± 0.0318
GCAGCACC | 0.219 ± 0.0401

Sequence | binding signal [E-score]
ACCCTTAG | 0.172 ± 0.00692
GTCCTACA | 0.243 ± 0.0623
CTGAACAC | 0.4224 ± 0.00137
ATGTTACA | 0.177 ± 0.00778
ACCCGGTG | 0.3599 ± 0.0016
GGGGTACA | 0.329 ± 0.00694
GGTGATAC | 0.313 ± 0.00834
CTGGTACA | 0.21 ± 0.0391
AGAGTACA | 0.186 ± 0.00263
CCAAGCCC | 0.155 ± 0.0141
CACCACCC | 0.3364 ± 0.00314
GTGTTGGA | 0.414 ± 0.0127
ACCACACG | 0.297 ± 0.00738
CACCGGCC | 0.251 ± 0.0167
ACTGTGCA | 0.195 ± 0.0266
ACACACAT | 0.201 ± 0.0773
ACATTCGG | 0.311 ± 0.0104
CTACACTA | 0.401 ± 0.013
AGGACACA | 0.224 ± 0.0724
GGATCACA | 0.168 ± 0.0336
CCGTGCTC | 0.226 ± 0.0264
CACACGGC | 0.161 ± 0.0205

Sequence | binding signal [E-score]
ACACTAAA | 0.345 ± 0.0117
GACGCCAC | 0.201 ± 0.00624
ACCCGGCT | 0.202 ± 0.0126
GCGTGTCC | 0.412 ± 0.0188
ACTGGGTG | 0.319 ± 0.0299
GCTGGGTA | 0.227 ± 0.00462
CACTGAGA | 0.202 ± 0.0113
GACTCCAC | 0.211 ± 0.00527
ATCGCGGG | 0.167 ± 0.0319
CGGAGTAC | 0.229 ± 0.00578
GTATACAC | 0.411 ± 0.00685
GTAGGGTA | 0.193 ± 0.0286
CACGTGAC | 0.258 ± 0.0152
AAGGGAGT | 0.181 ± 0.0594
CAACACAC | 0.342 ± 0.0337
GACCCCCA | 0.233 ± 0.0487
CCACCCTA | 0.174 ± 0.00684
ATTACCCC | 0.294 ± 0.00817
TCCCGACA | 0.155 ± 0.0127
AATGACAC | 0.464 ± 0.0115
ACTCCCGA | 0.172 ± 0.0235
CGGGTCGC | 0.189 ± 0.0605

Sequence | binding signal [E-score]
CGTTACCC | 0.207 ± 0.026
ACACGGCG | 0.359 ± 0.00453
ACACCACG | 0.4775 ± 0.00181
CGGGACAC | 0.42 ± 0.00537
AACACCTC | 0.456 ± 0.0111
ACCCGGCG | 0.235 ± 0.0231
ACGAGCAC | 0.226
ACACATGG | 0.185 ± 0.0286
ACGTGTGA | 0.293 ± 0.00636
AGGTGTGG | 0.371 ± 0.0242
CTAGTGTA | 0.391 ± 0.0289
CACACTAC | 0.2973 ± 0.00215
ATAGACAC | 0.428 ± 0.0191
AGTATCAG | 0.266 ± 0.0112
GCGTGTGA | 0.347 ± 0.0138
ACTACACC | 0.4877 ± 0.000997
CACTGCAC | 0.223 ± 0.0117
CGGGTCAC | 0.246 ± 0.0313
ACACACAC | 0.315 ± 0.0422
GGGTAGGA | 0.213 ± 0.0147
